PubChem BioAssay AID449764 (Southern Research Specialized Biocontainment Screening …, 2010)
The campaign covered roughly 2,300 compounds. About 1,700 (74%) were called active. The rule behind the calls is not given here. So high a share suggests a set chosen from earlier hits. Some of the results follow. Measured potencies and affinities stand elsewhere.

Assay: Confirmatory growth inhibition assay, Mycobacterium tuberculosis H37Rv, absence of glycerol (AID 449764);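 note: growth read after 7 days of incubation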
Conditions: no glycerol; series mostly up to 100 µM

Compound | outcome
CCc1cc(C(=O)Nc2ccc(C)cc2Br)cs1 | inactive
CC(=O)CCSc1ncnc2sc(-c3ccccc3)cc12 | inactive
O=C(CCSc1ccc(Cl)cc1)NC12CC3CC(CC(C3)C1)C2 | inactive
Nc1cc(=O)[nH]c(SCc2csc(-c3ccccc3)n2)n1 | inactive
CSc1ccccc1C(=O)NC1CCSc2ccccc21 (stereo not given) | inactive
Cc1cccc(COc2ccccc2/C=N/Nc2ccc([N+](=O)[O-])cc2)c1 | inactive
CCCn1c(O)c(N=NC(=O)c2ccco2)c2ccccc21 | inactive
CCn1nc(C)c(C(=O)Nc2cc(Oc3cc(C)cc(C)c3)cc([N+](=O)[O-])c2)c1C | inactive
Cc1c(Cl)c([N+](=O)[O-])nn1Cc1ccc(C(=O)N/N=C\c2cccc(Br)c2)o1 | inactive
CN1C(=O)CC(c2ccccc2)C1=O (stereo not given) | inactive
COc1ccc(OC)c(C(=O)NC(CC(N)=O)c2ccc(NCc3ccc(F)c(F)c3)c([N+](=O)[O-])c2)c1 (stereo not given) | inactive
Nc1ccc2oc(-c3cccs3)nc2c1 | inactive
Fc1cccc2sc(Nc3nc4cc5c(cc4s3)OCO5)nc12 | inactive
CC1=CC(=O)NP(=O)(Oc2ccc3ccccc3c2)N1 (stereo not given) | inactive
O=C(OCCN1C(=O)c2ccccc2C1=O)c1cc2ccccc2o1 | inactive
C=CCc1cccc(CNc2cnc3ccccc3c2)c1O | inactive
CNc1cccccc1=S | inactive
COc1cc2cnc(-c3ccccc3)c(-c3ccc(C(F)(F)F)cc3)c2cc1OC | inactive
CCCCc1cc(=O)oc2cc(O)ccc12 | inactive
Cc1n[nH]c(=S)n1/N=C/c1cccc(OCc2ccccc2)c1 | inactive
COC(=O)c1cccc(C#CC(NP(=O)(c2ccccc2)c2ccccc2)c2ccccc2)c1 (stereo not given) | inactive
COc1ccc(NC(=O)CN(C)C(=O)c2n[nH]c3ccccc23)cc1 | inactive

Compound | outcome
CCOC(=O)c1cc(-c2cccc([N+](=O)[O-])c2)on1 | inactive
O=C(C1CCC1)N1CCN(S(=O)(=O)c2ccc(Br)cc2Cl)CC1 | inactive
CCCNC(=O)NC(=O)COc1ccc2oc3ccccc3c2c1 | inactive
COc1ccc(N=Cc2ccc(CNS(=O)(=O)c3ccc(Cl)cc3)o2)cc1 | inactive
CCOC(=O)c1ccc(NC(=S)Nc2ccc3[nH]c(=O)[nH]c3c2)cc1 | inactive
CCCN(C(=O)CCOc1ccc(C(C)(C)C)cc1)c1c(N)n(Cc2ccccc2)c(=O)[nH]c1=O | inactive
O=C(N/N=C/c1cn(-c2ccccc2)nc1-c1cccs1)c1ccc(Cl)cc1 | inactive
c1ccc(CCNc2ncnc3c2cnn3-c2ccccc2)cc1 | inactive
Nc1nc(-c2cccc(F)c2)cs1 | inactive
c1ccc(NNC2=NCCCCC2)cc1 | inactive
Cc1ccc(CN2CCN(Cc3ccc(-n4cccn4)cc3C)CC2CCO)cc1 (stereo not given) | inactive
C/C(=N\N(Cc1ccccc1)c1ccccc1)c1ccncc1 | inactive
O=C(NCc1ccc2c(c1)OCO2)c1c(O)nc2sccn2c1=O | inactive
CCOC(=O)C1CCN(C(=O)c2ccc3c(c2)NC(=O)/C(=C/c2ccccc2)S3)CC1 | inactive
O=C(CCN1C(=O)/C(=C/c2ccccc2Cl)SC1=S)N1CCCC1 | inactive
Clc1ccc(-c2ccc(C=Nc3ccc(N4CCOCC4)cc3)o2)c(Cl)c1 | inactive
O=C(c1ccccc1)c1c[nH]c(C(=O)NNc2ccccc2)c1 | inactive
O=C(C[n+]1ccccc1)NNc1ccccc1 | inactive
O=C(CSc1nc(Nc2ccccc2)nc(N2CCOCC2)n1)Nc1cc(Cl)ccc1O | inactive
CCOC(=O)c1cn[nH]c1N | inactive
O=C(NNc1ccc([N+](=O)[O-])cc1)c1ccco1 | inactive
CC(C)Oc1ccc(NC(=O)Oc2ccccc2)cc1 | inactive

Compound | outcome
COC(=O)C(NC(=O)c1ccc(OC)cc1)(Nc1ncc(S(=O)(=O)c2ccc([N+](=O)[O-])cc2)s1)C(F)(F)F (stereo not given) | inactive
N#C/C(=C1\CCCN1)c1nc(-c2ccccc2)cs1 | inactive
COC(=O)c1ccc(N/N=C/c2cc([N+](=O)[O-])cc(OC)c2O)cc1 | inactive
O=C(c1ccco1)N1CCN(C(=O)C2CC(c3ccc(Cl)c(Cl)c3)=NO2)CC1 (stereo not given) | inactive
CCCSC1=C(C#N)C(c2ccc(Cl)cc2Cl)CC(=O)N1 (stereo not given) | inactive
COc1ccc(S(=O)(=O)N(C)CC(=O)NCCCn2ccnc2)cc1Cl | inactive
CC1CCC/C(=N\NC(=S)Nc2ccccc2)C1 (stereo not given) | inactive
Cc1nn(-c2ccccc2)c(Cl)c1/C=N/NC(=O)c1ccc(CNc2ccccc2)o1 | inactive
Cc1cc(/C=C(/C#N)c2cccc(F)c2)c(C)n1-c1cccnc1 | inactive
COc1ccc2[nH]c(=O)c(CNc3cccc(C)c3)cc2c1 | inactive
CCOC(=O)c1ccc(NC(=O)CSc2ccc(-c3cccnc3)nn2)cc1 | inactive
CC1(C)CN(c2ccccc2)N(C(=O)c2ccc(C#N)cc2)C1=O | inactive
C(=N\N1CCN(C2c3ccccc3-c3ccccc32)CC1)/c1ccccn1 | inactive
CC(=O)c1ccc2c(c1)C1C(Cl)C(Sc3ccccc3[N+](=O)[O-])CC1C(c1ccccc1)N2 (stereo not given) | inactive
Cc1cn(-c2ccc(Br)cc2)[nH]c1=O | inactive
Nc1cnccc1C(=O)O | inactive
CC(NC(=O)c1ccccc1Br)C1CC2CCC1C2 (stereo not given) | inactive
O=C(NC1CCCCC1)C1CC(=O)N(c2cccc([N+](=O)[O-])c2)C1 (stereo not given) | inactive
Nn1c(SCc2ccccc2)nc2ccccc21 | inactive
COc1ccc(-c2oc3ncnc(NCCCN4CCOCC4)c3c2-c2ccc(OC)cc2)cc1 | inactive
O=c1[nH][nH]cc1C=Nc1ccc(Oc2ccccc2)cc1 | inactive
COc1ccc(NC(=O)C2C3C=CC(O3)C2C(=O)NCc2cccnc2)cc1 (stereo not given) | inactive

Compound | outcome
CC1CN(C(=S)SCC(=O)c2ccc([N+](=O)[O-])cc2)CC(C)O1 (stereo not given) | inactive
N#CC(c1cccc(Cl)c1)c1ccc2c(C(F)(F)F)cc(C(F)(F)F)nc2n1 (stereo not given) | inactive
CCc1n[nH]c(=S)n1/N=C/c1ccc(-c2ccc(Br)cc2)o1 | inactive
CCCCOC(=O)c1ccc(NC(=S)NC(=O)c2c(Br)c(C)nn2C)cc1 | inactive
CCn1c(SCC(=O)N(C)CCC#N)nc2cc(S(=O)(=O)N3CCOCC3)ccc21 | inactive
COC(=O)C1=C(C)NC(=O)/C1=C\c1cc(C)n(-c2cccc(C)c2)c1C | inactive
O=C(c1ccc(C#Cc2ccccc2)o1)N1CCN(c2ccccn2)CC1 | inactive
O=C(O)Cc1cnc[nH]1 | inactive
Cc1cc(/C=C/C(=O)O)c(C)n1-c1ccc(Cl)cc1 | inactive
O=C(CCN1C(=O)C2C3C=CC(C3)C2C1=O)Oc1ccc2ccccc2c1 (stereo not given) | inactive
Cc1cc(C2=NNC(=NC3CCCCC3)SC2)c(C)n1-c1c(C)n(C)n(-c2ccccc2)c1=O | inactive
COC(=O)c1cccc(OC(N)=O)c1 | inactive
CCOc1ccc(-n2c(O)c(/C=N/Nc3nnc(C)c(=O)[nH]3)c3ccccc3c2=O)cc1 | inactive
COc1cccc(NC(=O)Nc2nc(SC(C)(C)C)ns2)c1 | inactive
CN(C)S(=O)(=O)c1cccc(NC(=O)CCc2nc3sc4c(c3c(=O)[nH]2)CCCC4)c1 | inactive
Nc1ccc(-c2nc3ccc(-c4nc5ccccc5o4)cc3[nH]2)cc1 | inactive
CC(C)(C)c1nc(SCC(=O)Nc2nc3c(s2)CCCC3)c2ccccc2n1 | inactive
O=C(Nc1cc(Oc2ccccc2)cc([N+](=O)[O-])c1)C12CC3CC(C1)CC(n1cnc(Cl)n1)(C3)C2 | inactive
C/C(=N\NC(=O)c1cc2c(s1)CCC(C)C2)c1ccncc1 (stereo not given) | inactive
CCC1(c2ccccc2)NC(=O)N(CC(=O)Nc2ccc(S(=O)(=O)NC3=NCCCCC3)cc2)C1=O (stereo not given) | inactive
Nc1cc(C(=O)OCC(=O)NNC(=O)c2cccs2)ccc1Cl | inactive
CSc1ccc(CNC(=O)C2Cc3cc(S(=O)(=O)N4CCCCC4)ccc3N2C(C)=O)cc1 (stereo not given) | inactive

Compound | outcome
Nc1ncc2[nH]cnc2n1 | inactive
O=C(COc1cc(O)c2c(=O)c3ccccc3oc2c1)OCc1ccccc1 | inactive
CCCc1ccc(OCc2ccccc2)c2c(=O)cc(C(=O)OCC)oc12 | inactive
Cc1ccc(NC(=O)C2CCN(S(=O)(=O)c3ccc4c(c3)NC(=O)C(C)S4)CC2)c(Cl)c1 (stereo not given) | inactive
O=C(c1cc([N+](=O)[O-])ccc1N1CCOCC1)N1CCN(S(=O)(=O)c2cc(Cl)ccc2Cl)CC1 | inactive
COc1ccc2c(C)nc(Nc3nc(C)c(C)c(=O)[nH]3)nc2c1 | inactive
COc1ccc(N/C=C/c2nc(SC)nnc2C)cc1 | inactive
COc1ccc(Oc2ccc(N/C=C/C(=O)C(C)(C)C)cc2)cc1 | inactive
CCCOc1ccc(C(=O)c2nc3c(n2O)CCCCC3)cc1 | inactive
CCCc1ncc(CN2CCCC(C(=O)Nc3ccc(-c4cccc(OC)c4)cc3)C2)cn1 (stereo not given) | inactive
N/C(=N\OC(=O)CCC1CCCC1)c1cccc([N+](=O)[O-])c1 | inactive
Cc1ccccc1C(=O)Nc1ccc(N(C)C)c2ccccc12 | inactive
O=C(N/N=C/c1ccc(Br)s1)c1cccs1 | inactive
CCn1nnc(-c2ccc(N)cc2)n1 | inactive
COc1ccc(N2CN=C3SCC(=O)N3C2)cc1 | inactive
COc1ccc(C(C(O)C(=O)c2c[nH]c3ccccc23)N2CCN(c3ccc(OC)cc3)CC2)cc1 (stereo not given) | inactive
CCOc1ccc(NC(=S)NC23CN4CN(CN(C4)C2)C3)cc1 | inactive
CCOC(=O)c1ccc(OC(=O)CCCCCN=C(N)N)cc1 | inactive
COc1ccccc1C(=O)NC(=Nc1nc2ccccc2o1)NC(=O)c1ccccc1OC | inactive
O=C(CN1CCN(c2ccc(F)cc2)CC1)N1CCC(Cc2ccccc2)CC1 | inactive
CC(=Nc1ccc(C)c(C)c1)C1=C(O)CSC1=O | inactive
CCOc1ccc(S(=O)(=O)N2CCN(C(=O)c3cc4c(s3)CCCC4)CC2)cc1 | inactive
